From PubChem
Only some compounds are listed: those with a hit (about 18% of all), similar ones and a draw of the others.
TDP1 inh = blocks human tyrosyl-DNA phosphodiesterase 1; recombinant TDP1, AlphaScreen DNA substrate cleavage; Potency, µM (highest dose often 130 µM), for inactives: at the top dose activity change, negative = inhibition, most hits filed as inhibitors; 350,000 compounds, 0.28% hits; further: potency means the concentration at half of the fitted maximal effect; nearly all actives have a fitted effect of over 40% in size
Target sequence (Q9NUW8 whole entry, looked up): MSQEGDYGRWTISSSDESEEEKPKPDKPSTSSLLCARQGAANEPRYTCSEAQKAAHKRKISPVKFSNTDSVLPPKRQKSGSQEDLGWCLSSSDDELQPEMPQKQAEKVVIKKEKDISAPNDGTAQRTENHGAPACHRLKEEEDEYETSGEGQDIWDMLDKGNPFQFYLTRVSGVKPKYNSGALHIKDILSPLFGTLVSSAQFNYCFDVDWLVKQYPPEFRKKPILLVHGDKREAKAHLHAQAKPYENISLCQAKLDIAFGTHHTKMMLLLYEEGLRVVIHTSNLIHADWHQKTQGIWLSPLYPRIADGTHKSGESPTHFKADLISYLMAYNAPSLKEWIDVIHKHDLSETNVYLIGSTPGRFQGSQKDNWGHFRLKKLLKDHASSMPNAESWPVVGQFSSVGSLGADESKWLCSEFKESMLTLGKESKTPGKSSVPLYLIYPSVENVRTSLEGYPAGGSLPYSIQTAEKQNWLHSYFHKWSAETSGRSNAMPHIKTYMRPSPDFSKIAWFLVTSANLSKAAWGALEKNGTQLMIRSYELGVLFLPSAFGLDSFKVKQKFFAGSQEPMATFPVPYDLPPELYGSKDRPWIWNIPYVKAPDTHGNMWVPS
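Compounds were preincubated with Tdp1 (1 nM final) for 15 min at room temperature before substrate (15 nM final) started a 5 min reaction; beads (10 ug/ml final) were then added for 10 min before AlphaScreen detection.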
IL1B secr inh = inhibitors of inflammasome signaling (IL-1 beta secretion) | THP-1 LPS/ATP IL-1B secretion, AlphaLISA, 16 h; stronger effect = lower value | AID 743279 | activity change, % at 57.5 µM | 360,000 compounds, 4.7% hits; in the data active means activity change below about -50%; inconclusive means mostly about -30% to -49%
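Secreted IL-1B measured by AlphaLISA bead assay after 16 h compound exposure of THP-1 cells; compounds (final up to 57.5 uM) added 1 h before LPS (250 ng/mL) and ATP (1.25 mM) stimulation; lower signal means less secretion.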
CtBP-E1A inh = blocks the CtBP interaction with E1A; AlphaScreen GST-E1A/His-CtBP binding, 1536-well; stronger effect = lower value; activity change, % (no concentration beside the values); 340,000 compounds, 0.49% hits; AID 651724; in the data active means activity change below about -65%; inconclusive means mostly about -30% to -63%
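Homogeneous bead-based format: GST-tagged E1A captured on glutathione donor beads, His-tagged CtBP on nickel acceptor beads; compounds precede bead addition by 2 h at 37 °C.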
Six1-Eya2 blk = blocks human Six1 binding to Eya2; Q15475+O00167; AlphaScreen GST-Six1/His-Eya2 binding, biochemical; stronger effect = lower value; activity change, % (no concentration beside the values); 360,000 compounds, 0.56% hits; AID 651725; in the data active means activity change below about -65%; inconclusive means mostly about -30% to -63%
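GST-Six1 + His-Eya2 (5X stock: 250/500 nM); Tris pH 8.0, 300 mM NaCl, 0.05% BSA, 0.02% Tween 20; GSH donor/Ni acceptor beads; 1 h 37 °C dark; AlphaScreen readout.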
DT40 TDP1 no CPT = qHTS for Inhibitors of human tyrosyl-DNA phosphodiesterase 1 (TDP1): qHTS in cells in absence of CPT | DT40 Tdp1-/- hTDP1 cells, no CPT, ATP luminescence, 48 h | 420,000 compounds, 15% hits | Potency, µM (top dose mostly 46.2 µM), inactives show top-dose activity change, negative = growth inhibition, most hits filed as inhibitors | AID 686978, 2013; further: potency means the concentration at half of the fitted maximal effect; nearly all actives have a fitted effect of over 55% in size
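Growth of hTDP1-complemented DT40 Tdp1-knockout cells is measured by ATP luminescence after at least 48 hr compound exposure at 37 °C, with DMSO substituting for the 20 nM CPT used in the parallel screen.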
DT40 TDP1 CPT = growth inhibition of DT40 Tdp1-/-;hTDP1 cells with camptothecin (screen for TDP1 inhibitors); 420,000 compounds, 12% hits; Potency, µM (highest dose often 46.2 µM), inactives show at the highest dose activity change, negative = growth inhibition, hits mostly inhibitors; chicken DT40 Tdp1-/-;hTDP1 cells + 20 nM CPT, ATP luminescence, 48 h; further: potency means the concentration at half of the fitted maximal effect; nearly all actives have a fitted effect of over 55% in size
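Chicken DT40 Tdp1-/- cells complemented with human TDP1, 400 cells/well, exposed to compounds plus 20 nM camptothecin for at least 48 h at 37 C; viability read as ATP content by CellTiter-Glo luminescence.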
* marks the source's active call; other numbers are inactive results; ! = not confirmed by another sample. Unless noted, the call rests on the fitted dose curve; in most records, active means well fitted curve in the direction sought with a large enough effect; inconclusive means small, poorly fitted or top-dose-only effect, or another doubt; inactive means no such curve, though single readings can be large; an effect the other way counts as inactive or inconclusive. On the % scale 0 is the no-effect control and ±100 the full control effect.

What do the screens show for `Cc1ccc(N(C(=O)CCCC(=O)Nc2ccccn2)C(C(=O)NC2CCCC2)c2ccc(O)cc2)cc1C` (stereo not drawn)?
TDP1 inh: 3%; IL1B secr inh: -75*; CtBP-E1A inh: 1; Six1-Eya2 blk: 3; DT40 TDP1 no CPT: inconclusive; DT40 TDP1 CPT: inconclusive

How did COc1ccc(C[C@H](N)C(=O)N[C@H]2[C@@H](O)[C@H](n3cnc4c(N(C)C)ncnc43)O[C@@H]2CO)cc1 do in these assays?
IL1B secr inh: -90*; CtBP-E1A inh: 9; Six1-Eya2 blk: 3; DT40 TDP1 no CPT: 8.2µM*!; DT40 TDP1 CPT: -25%

How did Cc1ccc(C)c(OCC(=O)NC(Cc2c[nH]c3ccccc23)C(=O)O)c1 (stereo not drawn) do in these assays?
TDP1 inh: -4%; IL1B secr inh: 30; CtBP-E1A inh: 1; Six1-Eya2 blk: -15; DT40 TDP1 no CPT: inconclusive; DT40 TDP1 CPT: -4%

Results for Cc1cc(NC(=O)CSc2nc3cc(Cl)ccc3o2)no1 ?
IL1B secr inh: 46; CtBP-E1A inh: 2; Six1-Eya2 blk: 7; DT40 TDP1 no CPT: 2.6µM*; DT40 TDP1 CPT: 4.6µM*

How did COC(=O)C(C(=O)OC)c1ccccc1NS(=O)(=O)c1ccc(C)cc1 do in these assays?
IL1B secr inh: 63; CtBP-E1A inh: 8; Six1-Eya2 blk: -1; DT40 TDP1 no CPT: 20%; DT40 TDP1 CPT: -6%

Results for O=C(NCCc1c[nH]c2ccccc12)c1ccco1 ?
IL1B secr inh: 3; CtBP-E1A inh: -2; Six1-Eya2 blk: -19; DT40 TDP1 no CPT: -20%; DT40 TDP1 CPT: -26%

What do the screens show for `CCOC(=O)C(=CNc1cc(C)nn1-c1ccccc1)C(=O)OCC`?
TDP1 inh: 2%; IL1B secr inh: 10; CtBP-E1A inh: -9; Six1-Eya2 blk: -10; DT40 TDP1 no CPT: 16µM*; DT40 TDP1 CPT: 21µM*

How did Cc1ccc(C(C(=O)NCC2CCCO2)N(Cc2ccccc2F)C(=O)Cn2nnc(-c3cccs3)n2)cc1 (stereo not drawn) do in these assays?
TDP1 inh: 1%; IL1B secr inh: -12; CtBP-E1A inh: 0; Six1-Eya2 blk: -4; DT40 TDP1 no CPT: inconclusive; DT40 TDP1 CPT: -30%

What do the screens show for `CCOc1ccccc1CNC(=O)Cc1ccc(NC(=O)N2CCCCc3ccccc32)cc1`?
TDP1 inh: 6%; DT40 TDP1 no CPT: 9.2µM*; DT40 TDP1 CPT: 12µM*

Results for COc1ccc(CNc2ccc([N+](=O)[O-])cn2)cc1 ?
IL1B secr inh: -8; CtBP-E1A inh: 6; Six1-Eya2 blk: 0; DT40 TDP1 no CPT: inconclusive; DT40 TDP1 CPT: inconclusive

Results for Cc1ccc(CNC(=O)c2ccc3c(c2)c(C)c(C)n3Cc2ccccc2)o1 ?
TDP1 inh: 3%; DT40 TDP1 no CPT: inconclusive; DT40 TDP1 CPT: inconclusive

What do the screens show for `Cc1ccc(C)c(-n2sc3ccc(F)cc3c2=O)c1`?
TDP1 inh: 0%; IL1B secr inh: -106*; CtBP-E1A inh: -16; Six1-Eya2 blk: -8; DT40 TDP1 no CPT: 3.7µM*; DT40 TDP1 CPT: 3.3µM*

How did CCOc1ccc(C(=O)c2cn(Cc3ccccc3OC)c3cc4c(cc3c2=O)OCCO4)cc1 do in these assays?
TDP1 inh: 2%; DT40 TDP1 no CPT: 15µM*; DT40 TDP1 CPT: inconclusive

Results for Cc1ccc(/C=C2\SC(=S)N(CCC(=O)N3CCOCC3)C2=O)cc1 ?
TDP1 inh: 2%; IL1B secr inh: 12; CtBP-E1A inh: 2; Six1-Eya2 blk: 2; DT40 TDP1 no CPT: 18µM*; DT40 TDP1 CPT: 16µM*

Results for Cc1ccc(S(=O)(=O)CNC(=S)c2ccc3ccccc3c2)cc1 ?
TDP1 inh: 9%; IL1B secr inh: inconclusive; CtBP-E1A inh: 9; Six1-Eya2 blk: -1; DT40 TDP1 no CPT: 18µM*; DT40 TDP1 CPT: inconclusive

What do the screens show for `CN(C)c1ccc(CNC(=O)C2(C)Cc3c(-c4cccc(C(N)=O)c4)ccnc3O2)cc1` (stereo not drawn)?
IL1B secr inh: 64; CtBP-E1A inh: -7; Six1-Eya2 blk: -18; DT40 TDP1 no CPT: inconclusive; DT40 TDP1 CPT: 15µM*

How did Cc1[nH]c(=S)[nH]c(=O)c1Cc1ccc(OCC(C)C)cc1 do in these assays?
TDP1 inh: -5%; IL1B secr inh: 20; CtBP-E1A inh: 3; Six1-Eya2 blk: -1; DT40 TDP1 no CPT: -4%; DT40 TDP1 CPT: 20%

How did COc1ccc(-c2c(C)nc3c(-c4ccsc4)cnn3c2N)cc1 do in these assays?
IL1B secr inh: -4; Six1-Eya2 blk: 14; DT40 TDP1 no CPT: inconclusive; DT40 TDP1 CPT: inconclusive

How did CCCCNC(=O)Cn1nc([N+](=O)[O-])c([N+](=O)[O-])c1C do in these assays?
TDP1 inh: 2%; IL1B secr inh: -7; CtBP-E1A inh: -1; Six1-Eya2 blk: 8; DT40 TDP1 no CPT: -6%; DT40 TDP1 CPT: -1%

How did COc1ccccc1-c1nc(-c2cccc(C)c2)no1 do in these assays?
TDP1 inh: -8%; IL1B secr inh: 0; CtBP-E1A inh: 36; Six1-Eya2 blk: 34; DT40 TDP1 no CPT: inconclusive; DT40 TDP1 CPT: -10%

How did Cc1cc(Nc2ccccc2)nc2cc(O)ccc12 do in these assays?
TDP1 inh: -1%; IL1B secr inh: 29; CtBP-E1A inh: 6; Six1-Eya2 blk: 8; DT40 TDP1 no CPT: -27%; DT40 TDP1 CPT: -28%

How did Cc1cc(C)nc(Nc2ccccc2Cl)n1 do in these assays?
IL1B secr inh: 8; CtBP-E1A inh: 14; Six1-Eya2 blk: 17; DT40 TDP1 no CPT: -6%; DT40 TDP1 CPT: -4%

How did O=C(Nc1ccccc1)N1CCN(Cc2ccc(Cl)cc2)CC1 do in these assays?
TDP1 inh: 4%; IL1B secr inh: -10; Six1-Eya2 blk: -1; DT40 TDP1 no CPT: inconclusive; DT40 TDP1 CPT: inconclusive

Results for CC(C)(C)n1nnnc1C(c1ccnc2ccccc12)N1CCN(C/C=C/c2ccccc2)CC1 (stereo not drawn) ?
IL1B secr inh: 11; CtBP-E1A inh: -7; Six1-Eya2 blk: -21; DT40 TDP1 no CPT: 16µM*; DT40 TDP1 CPT: 16µM*

Results for COc1ccc(C(=O)c2cn(Cc3ccccc3)c3ccccc3c2=O)cc1OC ?
TDP1 inh: 6%; DT40 TDP1 no CPT: inconclusive; DT40 TDP1 CPT: 21µM*

How did CCN1CCN(C(=O)CSc2nc3c(c(=O)n(C)c(=O)n3C)n2C)CC1 do in these assays?
IL1B secr inh: 0; CtBP-E1A inh: 2; Six1-Eya2 blk: 0; DT40 TDP1 no CPT: -15%; DT40 TDP1 CPT: 1%
